Compound activity deposited in PubChem BioAssay by several laboratories.
The list is not random: actives were taken first. Their share in the collection is about 2.8%.
TROY signal inh: TROY signaling inhibition; Q293 LMP1-TROYcd NF-kB luciferase reporter, 4 h; inhibition, % at 10 µM; 360,000 compounds, 0.98% hits; AID 1347056;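 active = compounds whose plate-normalised and pattern-corrected inhibition of the luciferase reporter signal at the single screening dose is 50% or more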
PAX8 reporter: inhibitors of PAX8 transcriptional activity in RMG-I cells; RMG-I TPO-luciferase reporter, SteadyGlo, 24 h; 360,000 compounds, 1.2% hits; AID 652154; inhibition, % at 12.6 µM;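 active = mean replicate inhibition at least 60% with every replicate also reaching 60%; inconclusive = only one of the two criteria is met; inactive = mean below 60% and not all replicates reaching 60%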;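 also: luciferase light reporting Pax8 driven TPO promoter activity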
TWEAK-Fn14 inh: TWEAK-Fn14 signaling inhibition. 360,000 compounds, 2% hits. inhibition, % at 10 µM. TWEAK-stimulated Fn14 reporter cells, luciferase luminescence, 8 h; in the data active = inhibition above about 50%
LGR2 inh: inhibitors of bursicon-induced Drosophila LGR2 receptor cAMP signaling. HEK293 LGR2, CRE-luciferase, bursicon-stimulated, 4 h. inhibition, % at 9.99 µM. 380,000 compounds, 0.35% hits. AID 720647;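 active = drop in luminescence signal, shown as inhibition above about 50% in the replicate tests, limit read from the data, passing the limit was not always enough; inconclusive = probably only some replicates passing the limit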;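 also: agonist challenge used bursicon conditioned medium at about half maximal strength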
EWS-Fli block: inhibitors of EWS/Fli oncoprotein transcriptional activity. A673 NR0B1-luciferase reporter, viability-normalised. inhibition, % at 12.6 µM. 350,000 compounds, 0.67% hits;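 active = mean inhibition of at least 50% after viability correction, with every replicate also passing that limit; inconclusive = mean reaches 50% but only one of two replicates passes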;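 also: firefly luciferase signal divided by Alamar Blue viability fluorescence both relative to DMSO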
Numbers stand for hits; . = inactive; ? = inconclusive; / = no result given.

SMILES	TROY signal inh	PAX8 reporter	TWEAK-Fn14 inh	LGR2 inh	EWS-Fli block
CCOC(=O)/C=C/c1c(OC)cccc1OC	/	.	/	/	.
C[C@H](CO)N1C[C@H](C)[C@@H](CN(C)C(=O)Nc2cccc3ccccc23)OCCCC[C@H](C)Oc2ccc(NS(=O)(=O)c3ccccc3)cc2C1=O	/	.	/	.	.
Cc1noc(C)c1S(=O)(=O)Nc1ccc2c(c1)C(=O)N([C@H](C)CO)C[C@@H](C)[C@@H](CN(C)Cc1ccc(Oc3ccccc3)cc1)O2	/	/	/	.	66.6
c1cncc(-c2nnc(SCc3nc4ccccc4[nH]3)o2)c1	74.2	.	.	/	/
CC(OC(=O)C1CCCCC1)c1nc2ccccc2[nH]1 (stereo unspecified)	.	.	59	.	.
COc1cc(NC(=O)CNc2cccc(S(=O)(=O)N3CCOCC3)c2)cc(OC)c1	77.7	.	.	.	.
Cc1ccc(C(=O)SC2=NCCS2)cc1	.	/	60	.	.
C[C@H](CO)N1C[C@H](C)[C@@H](CN(C)Cc2ccncc2)OCCCC[C@H](C)Oc2ccc(NC(=O)Nc3ccccc3)cc2C1=O	/	.	/	.	/
CCOc1cc(/C=C2\CN(CC)C/C(=C\c3ccc(O)c(OCC)c3)C2=O)ccc1O	.	.	100.2	69.0	61.0
C[C@H]1CN([C@@H](C)CO)C(=O)Cc2cc(NC(=O)Cn3cnnn3)ccc2O[C@@H]1CN(C)Cc1ccc(Cl)c(Cl)c1	/	.	/	.	69
Cc1ccc(/C=N/NC(=O)c2ccccn2)s1	.	.	51	?	.
C[C@H](CO)N1C[C@H](C)[C@@H](CN(C)Cc2ccc(Cl)c(Cl)c2)Oc2c(NC(=O)c3cnccn3)cccc2C1=O	/	.	/	.	.
C[C@H]1CN([C@@H](C)CO)C(=O)c2cc(NS(=O)(=O)c3ccccc3)ccc2O[C@@H]1CN(C)Cc1ccc(Oc2ccccc2)cc1	/	92.2	/	.	.
COc1ccc(NC(=O)Nc2ccc3c(c2)C(=O)N([C@H](C)CO)C[C@H](C)[C@@H](CN(C)Cc2ccc(C(F)(F)F)cc2)OCCCC[C@H](C)O3)cc1	/	.	/	.	.
O=C(O)c1ccc(N/N=C/c2cccc(F)c2)cc1	.	/	59	.	/
COc1cc2nc(CN(C)Cc3ccc(Cl)cc3)[nH]c(=O)c2cc1OC	.	.	.	.	.
C[C@@H]1CN([C@@H](C)CO)C(=O)c2ccccc2-c2ccccc2CO[C@@H]1CN(C)Cc1ccc(Cl)c(Cl)c1	/	71.0	/	.	.
CN1CCN(c2ccc([N+](=O)[O-])cc2C(=O)N2CCOCC2)CC1	.	.	.	/	/
C[C@@H]1CN([C@H](C)CO)S(=O)(=O)c2ccc(C3=CCCCC3)cc2O[C@@H]1CN(C)C(=O)c1ccc(F)cc1	/	.	/	.	.
CCC(C)(C)c1ccc(OCCCC[n+]2ccc(C)cc2)c(C(C)(C)CC)c1	/	85	/	.	/
Cc1ccc(S(=O)(=O)Nc2cccc3ncccc23)cc1	.	.	.	.	.
COc1ccc2c3c(n(C)c2c1)[C@H](CO)NCC31CCN(Cc2cc(-c3ccccc3)on2)CC1	/	82	/	.	.
O=C(Nc1ccc(Cl)cc1Cl)NC1CCN(S(=O)(=O)c2ccc(F)cc2)CC1	52	.	.	.	.
Cc1nc2c(OCc3ccc(F)cc3)cccn2c1N(C)C(=O)CCC1CCCC1	.	.	.	.	.
CC(C)Cn1c(=O)c(C(=O)Nc2ccccc2S(N)(=O)=O)c(O)c2ccccc21	.	/	.	.	.
CCCC(=O)N1CCN(c2ccc(NC(=O)c3ccc([N+](=O)[O-])o3)cc2Cl)CC1	.	104	.	.	71
O=[N+]([O-])c1ccc2nc(SCc3cn4cccnc4n3)[nH]c2c1	.	.	.	.	.
c1ccc2c(C3=NNC(=NC4CCCCC4)SC3)c[nH]c2c1	.	.	.	.	.
C[C@H](CO)N1C[C@H](C)[C@H](CN(C)C(=O)Nc2ccc(F)cc2)Oc2ccc(NS(=O)(=O)c3cn(C)cn3)cc2CC1=O	/	/	/	.	.
